Measured values from PubChem BioAssay AID1508600 (Functional Genomics Laboratory (NCATS/FGL), 2020).
About 3,700 (7%) of roughly 53,000 sequences were called active. This is one part of a sample in which actives are shown more often than they occur.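 How the source made its calls: active means gene knockdowns whose robust z-score for IL-1 alpha signal is at least 2 or at most -2, so actives lie on both sides; inactive means the rest.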

Test: Components of the Cytosolic LPS Sensing Pathway: Gene Identification via Genome-wide siRNA Screen;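 further: robust z of the log signal after scaling to non-targeting control siRNA wells of the plate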
Conditions: RAW264.7 macrophages, IL-1a HTRF, actives lie on both sides, screened at 100 nM (by protocol), cells primed 5 h with Pam3CSK4 first
Procedure, shortened: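 IL-1a HTRF of supernatants after 24 hour LipidA transfection of Pam3CSK4-primed (5 hours) RAW264.7 cells, 48h post-siRNA transfection (100 nM). Scores: percent of plate negative-control median, then log-based robust z-score.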

z-score, inactive:
GCACCAUUUGAGUUUUUCUTT against Vmn1r8 -0.578
CCUACAGAAUAGAAAAUUCTT against Elmod2 -0.161
GGUUACCAGAAAAUAACUATT against E130114P18Rik 0.852
CCAAUUGUGAGAAGAGUGUTT against Cog7 -0.46
CCAGAAAUUGACAAAAAGUTT against Etfa 0.492
GGCUCUUGGAUAUUUCCGATT against Nop9 0.342
GGAUCUUCGUACUAGAGGCTT against Cenpx 0.0358
GGGCUGCUGCUUAGCAAUCTT against Egln3 -0.0783
CCCAACUGUCAAAUAAUCCTT against Eddm3b 0.0505
UCAGGUCGCUGCUAAACUCTT against Ccdc57 -1.26
GGAGGUUAAGAUUCCAGAGTT against Prune1 1.52
GCCAGAUCCCUGGAAUGUATT against Ece2 -0.632
GGAGAAGGACCAUCUAAAGTT against Cmah 0.901
GGCAAAAUCCCAUACGAAATT against Itk 0.0298
GGGACUAUGACAAAACAGCTT against Atad2 0.0122
GCAUUCGAAGCUCUUCUAATT against 4930474M22Rik -1.89
GGAGAAGAAACGGAAAUGATT against Jagn1 -1.98
GGUGAGAAGACCAUUGAUUTT against Insr 0.459
GGGAAGAAAGACUCAAACUTT against Dcdc2a 0.919
GGAGUUCCUAUUUAAUCCCTT against Hoxb8 -0.419
GGCUCAUGGUUAUUGUAAUTT against Olfr1198 -0.385

z-score, active:
GCCUCAUUAUGAGUUGGCATT against Olfr1419 -2.51
GGUAUAUGGUGGGAACUUUTT against Bnipl 2.04
GCAACGGAGGGUCAUUUCATT against Wipf2 2.54
GGAGAGCUAGCCUUAAUAATT against Bspry 4.21
GGGCAACGUAUUCACAUUATT against Manbal 2.86
GCCAACUACGUAUAUACAUTT against 4921511C20Rik 2.41
GGCUCUAACUGUGAGAAGATT against Dll3 -2.44
GGUCUCUGUAGAGAUGGCATT against 6820408C15Rik -2.52
GGCUUUUCUAGUUCCUCAATT against Pdzd7 -2.01
